In the library only some 19% were active in any assay of this set; here they are far more common.
HT1080 IDH1KD tx – toxicity to HT-1080 IDH1 knockdown cells (counter line). HT-1080 IDH1 knockdown viability, ATP luminescence, 48 h. Potency, µM (series often up to 46.1 µM), usual class: cytotoxic. hit rate 2% among 360,000. AID 686971
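% activity derives from luminescence (CellTiter-Glo), normalised to DMSO and no-cell wells. HT-1080-IDH1KD cells, 750/well, had 48 h compound exposure at 37 °C.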
TDP1 cell noCPT – qHTS for Inhibitors of human tyrosyl-DNA phosphodiesterase 1 (TDP1): qHTS in cells in absence of CPT; DT40 Tdp1-/- hTDP1 cells, no CPT, ATP luminescence, 48 h; Potency, µM (doses to about 46.2 µM), usual class: inhibitors; hit rate 15% among 420,000; AID 686978, 2013; further: nearly all actives have a fitted effect of over 55% in size
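Chicken DT40 Tdp1-/- cells complemented with human TDP1, screened without camptothecin (DMSO vehicle only), 400 cells/well. Compounds pin-transferred, cells incubated at 37 °C for at least 48 hr. Growth read as ATP-dependent luminescence (CellTiter-Glo, 30 min at RT).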
IL-1B inflam inh – inflammasome signaling inhibition, IL-1 beta readout; hit rate 4.7% among 360,000; activity change, % at 57.5 µM; THP-1 LPS/ATP IL-1B secretion, AlphaLISA, 16 h; stronger effect = lower value; in the data active means activity change below about -50%; inconclusive means mostly about -30% to -49%
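Secreted IL-1B measured by AlphaLISA bead assay after 16 h compound exposure of THP-1 cells; compounds (final up to 57.5 uM) added 1 h before LPS (250 ng/mL) and ATP (1.25 mM) stimulation; lower signal means less secretion.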
TDP1 cell CPT – growth inhibition of DT40 Tdp1-/-;hTDP1 cells with camptothecin (screen for TDP1 inhibitors); chicken DT40 Tdp1-/-;hTDP1 cells + 20 nM CPT, ATP luminescence, 48 h; Potency, µM (highest dose often 46.2 µM), usual class: inhibitors; hit rate 12% among 420,000; AID 686979; further: nearly all actives have a fitted effect of over 55% in size
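Chicken DT40 Tdp1-/- cells complemented with human TDP1, 400 cells/well, exposed to compounds plus 20 nM camptothecin for at least 48 h at 37 C; viability read as ATP content by CellTiter-Glo luminescence.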
HT1080-NT tox – kills 2HG-producing HT-1080-NT fibrosarcoma cells | Potency, µM (series often up to 46.1 µM), most hits filed as cytotoxic | hit rate 1.6% among 360,000 | HT-1080-NT fibrosarcoma viability, CellTiter-Glo ATP luminescence, 48 h;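 further: NT is the 2HG producing partner of a matched IDH1 knockdown line; nearly all actives have a fitted effect of over 55% in size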
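Compounds were tested in concentration-response format on HT-1080-NT cells for 48 hours at 37 degrees C. Cell viability came from CellTiter-Glo luminescence; curves were classified by r2, response magnitude and activity.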
Numbers stand for hits; i = inactive; ? = inconclusive; nt = no result given; [ ] = dose if it differs, or a comment. Unless noted, the call rests on the fitted dose curve; in most records, active means well fitted curve in the direction sought with a large enough effect; inconclusive means small, poorly fitted or top-dose-only effect, or another doubt; inactive means no such curve, though single readings can be large; an effect the other way counts as inactive or inconclusive.

SMILES	HT1080 IDH1KD tx	TDP1 cell noCPT	IL-1B inflam inh	TDP1 cell CPT	HT1080-NT tox
Cc1noc(C)c1COc1ccccc1C(=O)NC(C)c1ccc(F)cc1 (configuration not stated)	i	i	i	?	i
CC(C(=O)Nc1ccc(S(=O)(=O)N2CCCC2)cc1)N(C)CC(=O)Nc1cccc(F)c1 (configuration not stated)	?	?	i	?	i
CCCCN(C)Cc1cc(=O)oc2ccc3ccccc3c12	i	i	i	i	i
CCOCCn1c2ccccc2c2nc3ccccc3nc21	i	?	?	?	i
O=C(COc1ccccc1Cl)NCCCNC(=O)c1cccnc1	?	?	i	?	26µM
OC1CCCN(Cc2cn(Cc3ccccc3)nc2-c2cc3ccccc3o2)C1 (configuration not stated)	?	18µM	?	?	i
CN(C(=O)CSc1nnc(Cc2ccccc2F)n1N)C1CCCCC1	i	i	i	i	i
Cc1ccccc1Cn1nnc2c(=O)[nH]c(C3CCN(C(=O)c4ccccc4)CC3)nc21	nt	i	nt	i	nt
NC(=O)N/N=C/c1c(O)ccc2oc3c(c12)CCCC3	i	?	-98	?	i
COc1ccc(CCNC(=O)C2CCN(S(=O)(=O)c3ccc(SC)cc3)CC2)cc1	i	i	i	i	i
Cn1c(=O)c2c(ncn2Cc2cc(-c3ccccc3)no2)n(C)c1=O	i[9.24 µM]	26µM	i	?	i
CN1CCC2(CC1)CCN(C(=O)c1ccncc1)CC2	nt	i	nt	i	nt
COc1ccc(/C=N/NC(=O)CC(=O)N/N=C/c2ccc(OC)cc2)cc1	i	?	i	i	i
COc1ccc(-c2sc3ccc(N4CCOCC4)cc3c2C#Cc2ccsc2)cc1	i	?	i	18µM	i
Cc1nc2cc(C)c(C)cc2o1	i	i	i	i	i
O=C(C1CCCN(c2ncnc3c2nc2n3CCCCC2)C1)N1CCN(c2ccccc2F)CC1 (configuration not stated)	i	9.2µM	i	?	i
CCOc1ccccc1NC(=O)C1CCN(c2nc(-c3ccc(OC)cc3)no2)CC1	i	i	i	?	i
COc1ccc(C(=O)C=CNNC(=O)c2ccc(Cl)cc2)cc1	?	?	i	3.3µM	i
COc1ccc(CCNc2cc(C)nc3c(-c4ccccc4)c(C)nn23)cc1OC	i	16.4µM	i	?	i
CC(C)OC(=O)CC(=O)CSc1nc2c(cc1C#N)CCC2	i	8.2µM	i	?	i
COC(=O)[C@@]1(Sc2ccc(OC)cc2)CC(=O)N[C@@H]1c1ccccc1	i	i	i	i	i
CCOC(=O)CSC1=C(C#N)C(c2ccc(F)cc2)C(C(C)=O)=C(C)N1 (configuration not stated)	i	?	i	i	i
CCc1nc2ccc(C(=O)NC3CCN(Cc4ccccc4)CC3)cn2c1N(CC)Cc1cccc(Br)c1	23.1µM	11.6µM	-102.3	14.6µM	?
CN(C)CCNS(=O)(=O)c1ccc(N2CCN(c3ccc(F)cc3)CC2)c([N+](=O)[O-])c1	18.4µM	13µM	-73.5	13µM	?
CCOc1ccc2nc(N(Cc3cccnc3)C(=O)c3ccc4c(c3)OCCO4)sc2c1	nt	21µM	nt	?	nt
SMILES	HT1080 IDH1KD tx	TDP1 cell noCPT	IL-1B inflam inh	TDP1 cell CPT	HT1080-NT tox
NC(=S)NN=C(Cc1ccccc1)Cc1ccccc1	i	3.66µM	i	5.8µM	i
CC(C)Oc1ccc(CN2CCC2(C)C(=O)Nc2ccc3c(c2)OCO3)cc1 (configuration not stated)	i	?	i	16.4µM	i
C=CCNC(=S)NNC(=O)c1ccc(OCC)cc1	i	21µM	i	?	i
Cc1sc2ncnc(Sc3nnnn3-c3ccc(Cl)cc3)c2c1C	?	?	-70	?	?
CC(C)COC(=O)c1ccc2c(c1O)C(=O)c1ccccc1C2=O	i	23µM	i	?	i
C1CCc2c(c(N3CCOCC3)nc3sc4c(N5CCOCC5)nnnc4c23)C1	i	i	i	i	i
Cc1ccc(CS(=O)Cc2ccc(C(=O)NC3CCCCCC3)o2)cc1 (configuration not stated)	i	i	i	i	i
CN(C)S(=O)(=O)c1cccc(C(=O)Nc2ccc(N3CCOCC3)cc2)c1	i	i	i	i	i
COC(=O)c1sc(NC(=O)COc2ccccc2)nc1C	i	i	i	i	i
C/C=C/c1cccc(-c2nc(C(=O)N3CCOCC3)cc3c2[C@@H](CCO)N(C(=O)NC(C)C)C3)c1	i	i	i	i	i
CN1CCC(=O)N([C@H](CO)c2ccccc2)CC1	i	i	i	i	i
COc1ccc(NC(=O)c2sc3ncn(CC(=O)N4CCN(c5ccccn5)CC4)c(=O)c3c2C)c(OC)c1	i	i	i	i	i
CC(C)S(=O)(=O)N1CCN(c2nc(-c3cccs3)nc3ccccc23)CC1	i	18µM	nt	11µM	i
Oc1c(C(Nc2cccc(C(F)(F)F)c2)c2cccnc2)ccc2cccnc12 (configuration not stated)	?	?	i	?	i
COc1ccc(S(=O)(=O)NCc2ccc(F)cc2)cc1OC	i	i	i	i	i
O=C(CSc1nnc(Cn2nnc3ccccc32)o1)N(Cc1ccc(Cl)cc1)c1ccccc1	3.3µM	7.3µM	-52	7.3µM	i
Cc1csc(NC(=O)CSc2nc(C)nc3c2c(=O)n(C)c(=O)n3C)n1	i	21µM	i	?	i
Cc1ccc(NC(=O)c2cnn(-c3ccccc3)c2C)c(C)c1	i	?	-67	?	i
